The supplement of paper PMC3334620
In all, about 33,000 sequences were measured (“E-score (-0.5 to 0.5)”: median about -0.035, highest 2% from about 0.34 on). The full list was thinned out, with the highest values kept by preference.

Target: T1, Mot3 (UniProt P54785)
T1 sequence: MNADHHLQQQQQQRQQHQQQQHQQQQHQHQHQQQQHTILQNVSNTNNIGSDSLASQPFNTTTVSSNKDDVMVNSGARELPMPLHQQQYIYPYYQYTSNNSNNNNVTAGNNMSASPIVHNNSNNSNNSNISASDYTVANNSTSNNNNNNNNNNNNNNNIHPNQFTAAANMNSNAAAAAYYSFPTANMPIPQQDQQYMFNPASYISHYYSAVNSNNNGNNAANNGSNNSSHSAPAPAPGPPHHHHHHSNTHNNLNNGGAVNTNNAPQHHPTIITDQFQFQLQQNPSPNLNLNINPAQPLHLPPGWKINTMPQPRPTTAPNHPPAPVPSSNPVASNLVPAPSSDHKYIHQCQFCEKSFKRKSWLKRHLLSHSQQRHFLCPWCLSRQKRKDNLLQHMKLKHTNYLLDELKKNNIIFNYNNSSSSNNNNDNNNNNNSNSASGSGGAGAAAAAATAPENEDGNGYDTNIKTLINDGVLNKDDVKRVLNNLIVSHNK
Test: PBM E-score (8-mer binding enrichment) (E-score (-0.5 to 0.5)); higher = stronger / more preferred TF binding
Conditions: protein concentration: 200 nM; construct: GST-full length
Description: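 Universal 'all 10-mer' protein binding microarrays (Agilent AMADID 015681) probed with GST-tagged S. cerevisiae TFs (full-length or DBD) made by in vitro transcription/translation (PURExpress), about 100-200 nM. Bound TF was detected with fluorescent anti-GST. Each ungapped 8-mer (which stands for itself and its reverse complement) is scored by the PBM enrichment score (E-score), a modified Wilcoxon-Mann-Whitney statistic from -0.5 to +0.5, computed with the Universal PBM Analysis Suite. Scale: above 0.35 generally sequence-specific binding.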

Row | Sequence | PBM E-score
1 | CTACAGAC | 0.0592
2 | CGCAGGAA | 0.356
3 | GTGTAAGA | 0.312
4 | GACTAATC | -0.182
5 | GAATGCAA | -0.0468
6 | ATGTGTAG | 0.303
7 | GCGTAGAA | 0.232
8 | ATAGGCAA | 0.486
9 | ATGTACAC | 0.338
10 | ACCCGTCA | -0.239
11 | CAATACAC | 0.331
12 | CTTGTTAC | 0.158
13 | GTTAGGGA | -0.113
14 | AATTACAT | 0.419
15 | CAGGAACG | 0.466
16 | GTGTTAAC | 0.352
17 | CAAGAGGA | 0.038
18 | CCCATGAG | -0.314
19 | ACACGTTC | 0.303
20 | AAATACCC | -0.0215
21 | AGTAGGAC | -0.258
22 | GCATGTTA | 0.385

Row | Sequence | PBM E-score
23 | ACTGTAAA | 0.191
24 | ACCAGTAG | -0.0459
25 | CTCTGTGC | 0.00777
26 | CAATGTAC | 0.184
27 | GACACGAC | 0.31
28 | CTAGATAC | -0.0863
29 | AGTACATA | 0.362
30 | ACAACTAG | -0.0235
31 | TATAGTCA | 0.188
32 | CCATCCGC | -0.164
33 | CTATTACC | 0.142
34 | ATGGCGGA | -0.302
35 | CCCTTGCC | 0.0298
36 | GACATATA | 0.125
37 | AAACTGCA | -0.0533
38 | TCAAGGCA | 0.458
39 | CTGCAACA | 0.0762
40 | TATACGAA | 0.0446
41 | AAAGGCCT | -0.0542
42 | GCCGTGAA | -0.128
43 | ACCCCTTC | 0.129
44 | ATCGCCAG | -0.289

Row | Sequence | PBM E-score
45 | CTCAAGCA | -0.101
46 | ACTGTGTC | 0.112
47 | TAGGCAAA | 0.48
48 | CATAGTGC | 0.117
49 | GCAAGACC | -0.0597
50 | ACGTGTAC | 0.343
51 | CGAAGGAA | 0.39
52 | CCATTGAA | 0.0844
53 | TCATGTAA | 0.414
54 | CTACACAA | 0.29
55 | AGACGATC | -0.288
56 | TACGCAAA | 0.206
57 | ATTACACA | 0.438
58 | CACTTTGG | -0.0925
59 | CTTTGAAC | -0.158
60 | AGGCACCA | 0.492
61 | TCCGTTCA | -0.194
62 | ACAATGGT | -0.058
63 | AATAGGTG | 0.0976
64 | GATTTACA | 0.332
65 | ATCTCTTG | -0.0945
66 | CAGAAAAC | 0.152

Row | Sequence | PBM E-score
67 | CCGTGTCA | 0.277
68 | ATGTAGGC | 0.361
69 | AAAGGCGC | 0.371
70 | GTCGTGCA | 0.0491
71 | GTTGCCCA | 0.103
72 | AGTGCCAA | -0.0129
73 | AGGTAATG | 0.279
74 | AGTGCCTG | 0.49
75 | ATCGTGTC | 0.247
76 | CGGCACAG | -0.274
77 | AAGGAAAA | 0.417
78 | AAGCACTG | -0.0039
79 | TACACGAA | 0.359
80 | AGAGGCAG | -0.133
81 | CGGCAAGC | -0.0333
82 | ATGCTCAG | 0.15
83 | CAGGAGGG | -0.159
84 | TAACATAA | 0.341
85 | GGTAGGAC | -0.172
86 | CTACATAA | 0.228
87 | CCAAGTCG | -0.155
88 | CGCTGAAA | 0.0848

Row | Sequence | PBM E-score
89 | AGAACTAT | -0.0425
90 | CGCGTAAA | 0.392
91 | GCCGTGGA | -0.169
92 | TCAAGTCA | 0.0447
93 | GTAGGAGA | -0.184
94 | TCCCCCCA | -0.354
95 | GGATTACC | -0.0377
96 | GTTCGCCA | -0.103
97 | AAGCGACG | -0.15
98 | GGCCGGAC | -0.187
99 | CGCATGTC | 0.146
100 | TAGTGGAA | -0.00095
101 | ACATTACT | 0.218
102 | TAAGGAGA | -0.0944
103 | CGCGTGCC | 0.433
104 | CTAACCCA | -0.0185
105 | CGTTAACA | 0.244
106 | ATGAGGCG | -0.119
107 | AGTGTGCG | -0.149
108 | CGCGTAAG | 0.299
109 | ACAGTGGG | -0.0834
